The results in this text go back to PubChem BioAssay (NCI).

Molecules are shown by their SMILES. About 83,000 compounds went through this panel and 20% of them were active in at least one assay; those are over-represented in the sample as a whole.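 Cells were grown in 96-well plates and exposed to the test compound at a single concentration for 48 hours; results are reported as percent growth, with values below 10 considered active.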 Active and inactive are the calls of the source.

This assay deals with SF-295 CNS. Kind of assay: NCI-60 one-dose screen, 48 h (100 = growth as untreated, 0 = no growth, -100 = all killed). Conditions: 10 µM.
For `COc1ccc(/C=C2\CCCC3=C2NC(N)=NC3c2ccc(OC)cc2)cc1` (stereo not given), the growth was 104% (inactive).
Then `CN(C)CCCOc1cccc(NC2=C(Cl)C(=O)C(Nc3cccc(OCCCN(C)C)c3)=C(Cl)C2=O)c1`, with 64.3% (inactive).
For `N#CC1=C(N)Oc2cc(N)ccc2C1c1cccnc1` (stereo not given), the growth was 99.7% (inactive).
Then `COc1cc(/C=C/c2cc(/C=C/c3ccc(O)c(OC)c3)n(C(=O)Nc3ccc(C)cc3)n2)ccc1O`, with 0.531% (active); and `Cc1ccc(-n2nnnc2N)c(C)c1`, with 96.7% (inactive); and `CCCCN(CCCC)C(=O)[C@H](CC)[C@@H]1CC[C@@H](C)[C@@H]([C@H](C)[C@@H](O)[C@@H](C)C(=O)[C@H](CC)C2O[C@]3(C=C[C@@H](O)[C@]4(CC[C@@](C)([C@H]5CC[C@](O)(CC)[C@H](C)O5)O4)O3)[C@H](C)C[C@@H]2C)O1` (stereo not given in full), with -10.4% (active).
Regarding `COc1ccc2c(c1)C(=O)/C(=C/c1ccc([N+](=O)[O-])o1)O2`, the growth was 3.29% (active).
In the case of `Cc1ccc(S(=O)(=O)N(C)CCCCCC(=O)O)cc1`, the growth was 92.7% (inactive).
Next, `NC1=NC(c2ccc(Cl)cc2)C2=C(N1)/C(=C/c1ccc(Cl)cc1)CCC2` (stereo not given): 67.5% (inactive).
`S=C(NCc1ccccc1)NCc1ccccc1`: the growth was 95.8% (inactive).
For `COc1cc2cc(Oc3ccc(NC(=O)c4ccccc4)cc3)c(C)nc2cc1OC`, the growth is 72.2% (inactive).
Turning to `Cc1c(Cl)cccc1NC(=O)CN1CCOCC1`, the growth was 99.3% (inactive).
For `C=CCN(CC=C)C(=O)[C@H](CC)[C@@H]1CC[C@@H](C)[C@@H]([C@H](C)[C@@H](O)[C@@H](C)C(=O)[C@H](CC)C2O[C@]3(C=CC(=O)[C@]4(CC[C@@](C)([C@H]5CC[C@](O)(CC)[C@H](C)O5)O4)O3)[C@H](C)C[C@@H]2C)O1` (stereo not given in full), the growth is 5.69% (active).
On to `CCN1CCN(CCC(=O)Nc2cccc(-n3cc(-c4ccncc4)c(-c4ccc(Cl)c(OC)c4)n3)c2)CC1`, for which the growth is 9.42% (active).
As to `Nc1ccn(Cc2nnc(CCC(=O)c3nc4ccccc4[nH]3)o2)c(=O)n1`, the growth is 79.8% (inactive).
For the compound `Cc1ccc2nc(Cl)c(-c3nc4ccccc4o3)cc2c1`, the growth was 105% (inactive).
Regarding `C/C=C/CSC(C)(C)C(=O)NC`, the growth is 106% (inactive).
On to `COc1cc2c(Nc3ccc(S(N)(=O)=O)cc3)ncnc2c(OC)c1OC`, for which the growth was 105% (inactive).
Take `CC(=O)OC1C=CC(OC(C)=O)O1` (stereo not given): the growth was 93.5% (inactive).
With `CC(=O)C1N=NCC1c1ccccc1` (stereo not given), the growth is 95.4% (inactive).
Then `O=C(CN(C1CCCCC1)C1CCCCC1)Nc1ccc(S(=O)(=O)c2ccc(NC(=O)CN(C3CCCCC3)C3CCCCC3)cc2)cc1`, with 14.4% (inactive); and `Cc1c[nH]c(=O)n(Cc2nnc(CCC(=O)c3nc4ccccc4[nH]3)o2)c1=O`, with 21.5% (inactive); and `O=C(CCn1cnc2c(cc(-c3ccccc3)n2-c2ccccc2)c1=O)Nc1ccc(F)cc1`, with 77.8% (inactive).
Next, `CN(C)CCOc1cccc(NC2=C(Cl)C(=O)C(Nc3cccc(OCCN(C)C)c3)=C(Cl)C2=O)c1`: 66.5% (inactive).
With `CN1CCN(CCC(=O)Nc2cccc(-n3cc(-c4ccncc4)c(-c4ccc(Cl)c(O)c4)n3)c2)CC1`, the growth was 19.3% (inactive).
Next, `CC(=O)Nc1ccc(CC[C@H]2CCC/C=C/[C@@H]3C[C@H](O)C[C@H]3[C@H](O)/C=C/C(=O)O2)cc1`: 16.9% (inactive); `CN(C)CCN(Cc1ccccc1)c1ccc2ccccc2n1`: 88.5% (inactive); `C/C(=N\O)c1ccc(NC(=O)CSc2nnc(-c3ccccc3)n2-c2ccccc2)cc1`: 92.2% (inactive).
For `CCC(CC)n1c(C)cc(=O)n1C(CC)CC`, the growth was 100% (inactive).
Then `CC[C@@H](C(=O)[C@H](C)[C@H](O)[C@@H](C)[C@H]1O[C@H]([C@@H](CC)C(=O)O)CC[C@H]1C)C1O[C@]2(C=C[C@@H](O)[C@]3(CC[C@@](C)([C@H]4CC[C@](O)(CC)[C@H](C)O4)O3)O2)[C@H](C)C[C@@H]1C` (stereo not given in full), with -12.6% (active).
Then `O=C(O)c1cc([N+](=O)[O-])ccc1Oc1ccccc1`, with 101% (inactive).
Turning to `O=[N+]([O-])c1cccc(/C=N/NC(=S)NC23CC4CC(CC(C4)C2)C3)c1`, the growth was 73.3% (inactive).
For `COc1cc(C(=O)n2nc(-c3cc(OC)c(OC)c(OC)c3)nc2N)cc(OC)c1OC`, the growth is 92.7% (inactive).
With `COc1ccc(-c2n[nH]nc2-c2cc(OC)c(OC)c(OC)c2)cc1`, the growth was 13.7% (inactive).
As to `C=CCN(CC=C)C(=O)[C@H](CC)[C@@H]1CC[C@@H](C)[C@@H]([C@H](C)[C@@H](O)[C@@H](C)C(=O)[C@H](CC)C2O[C@]3(C=C[C@@H](O)[C@]4(CC[C@@](C)([C@H]5CC[C@](O)(CC)[C@H](C)O5)O4)O3)[C@H](C)C[C@@H]2C)O1` (stereo not given in full), the growth was -16% (active).
Consider `O=C(Nc1cccc2c1CCCC2)c1cc2ccccc2cc1O`, for which the growth was 79.9% (inactive).
Next, `O=C1/C=C/[C@@H](O)[C@@H]2C[C@@H](O)C[C@H]2/C=C/CCC[C@H](CCc2ccc(NC(=S)Nc3ccc4c(c3)C(=O)OC43c4ccc(O)cc4Oc4cc(O)ccc43)cc2)O1`: 22.2% (inactive); `COc1cc(/C=C/c2cc(/C=C/c3ccc(O)c(OC)c3)nc(N)n2)ccc1O`: -5.25% (active); `CC(=O)Oc1cc(OC(C)=O)c2ccccc2c1OC(C)=O`: 103% (inactive).
With `CCOc1ccccc1/C=N\N=C\c1ccccc1O`, the growth was 105% (inactive).
